Reference: PubChem BioAssay (Tox21)
A number with no mark means an inactive call. Inconclusive results are not listed. Where a call stands in place of a potency, no number is given. Activity calls are given as the source filed them. Unless noted, calls follow the shape of the full dose curve.

Experiments:
[1] = Nuclear factor erythroid 2-related factor 2/antioxidant responsive element (Nrf2/ARE) small molecule agonists: qHTS cell viability counter screen in human keratinocytes (AID 1919968; active = well fitted curve in the direction sought with a large enough effect in the repeat runs; an effect the other way counts as inactive or inconclusive; also: nearly all actives have a fitted effect of over 55% in size; also: potency is read from the fitted curve at half-maximal effect)
Outline: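 HaCaT ARE reporter line, 1,500 cells/well; 5 h settle, 37 C/5% CO2; cpd in DMSO pinned; 23 h exposure; CellTiter-Fluor, 1 h; fluorescence.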

[2] = Nuclear factor erythroid 2-related factor 2/antioxidant responsive element (Nrf2/ARE) small molecule agonists: luciferase reporter gene qHTS assay in human keratinocytes (AID 1919969); also: nearly all actives have a fitted effect of over 35% in size
[3] = molecular target: Gonadotropin-releasing hormone receptor (Homo sapiens) (UniProt P30968); assay: Human gonadotropin-releasing hormone receptor (GnRHR) small molecule agonists, calcium flux assay in GnRHR-HEK293 cells (AID 1920063); also: nearly all actives have a fitted effect of over 35% in size
Outline: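 GnRHR-HEK293, 1500 cells/well, 18 h 37 C/5% CO2; Ca dye 1 h 37 C; cpd pinned (DMSO), agonist mode; kinetic FL 480/540, 3 min, 1 s reads; 15 conc, n=3.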

[4] = molecular target: KiSS-1 receptor (Homo sapiens) (UniProt Q969F8); assay: Human kisspeptin (KISS1R) small molecule agonists, calcium flux assay in KISS1R-HEK293 cells (AID 1920064; active = well fitted curve in the direction sought with a large enough effect in the repeat runs; an effect the other way counts as inactive or inconclusive)
Outline: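 Stable human KISS1R HEK293 line; 18 h plating, 37 C/5% CO2; calcium dye 1 h 37 C; compound pin transfer; kinetic fluorescence Ex/Em 480/540, 3 min.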

[5] = G protein-coupled receptor (GPCR) small molecule agonists, calcium flux assay: HEK293 wild type cell line counter screen (AID 1920065)
Outline: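 Kinetic fluorescence at Ex/Em 480/540, recorded every second over 3 min, served as the read-out after compound addition. Each compound was tested at 15 concentrations in triplicate on cells pre-loaded with calcium dye for 1 h.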

[6] = p53 small molecule agonists, cell-based qHTS assay with human liver microsomes (AID 1963577);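 also: p53 response element beta-lactamase reporter cells with liver microsomes plus NADPH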
Outline: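 Steps: plate p53RE-bla cells, incubate 5 h at 37 C; add compound in DMSO; add microsomes (0.5 mg/mL final) and NADPH (0.5 mg/mL final); incubate 16 h at 37 C; add LiveBLAzer, 2 h RT; read fluorescence.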

[7] = p53 small molecule agonists, cell-based qHTS assay with rat liver microsomes (AID 1963578)
Outline: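 Metabolic activation is supplied by rat liver microsomes with NADPH (each 0.5 mg/mL final). p53RE-bla cells incubate with compound 16 h at 37 C; reporter activity is measured by LiveBLAzer fluorescence.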

[8] = p53 small molecule agonists, cell-based qHTS assay with human liver microsomes: qHTS cell viability counter screen (AID 1963579); also: nearly all actives have a fitted effect of over 45% in size; also: potency is read from the fitted curve at half-maximal effect
Outline: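 After the 460/530 nm beta-lactamase read, CellTiter-Glo was added to the same wells and luminescence measured after 30 min at room temperature, giving viability of p53RE-bla cells treated 16 h with compounds plus microsomes and NADPH.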

[9] = p53 small molecule agonists, cell-based qHTS assay with rat liver microsomes: qHTS cell viability counter screen (AID 1963580); also: nearly all actives have a fitted effect of over 45% in size; also: potency is read from the fitted curve at half-maximal effect
Outline: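 HCT-116 p53RE-bla, 4,000 cells/well, 5 h pre-incubation; cpd + rat liver microsomes 0.5 mg/mL + NADPH 0.5 mg/mL (final); 16 h, 37 C; CellTiter-Glo, 30 min RT; luminescence.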

[10] = p53 small molecule agonists, cell-based qHTS assay: qHTS cell viability counter screen (AID 1963581); also: nearly all actives have a fitted effect of over 45% in size; also: potency is read from the fitted curve at half-maximal effect
Outline: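 HCT-116 p53RE-bla cells, 4,000/well, plated 5 h before compound pin transfer; 16 h at 37 C; bla substrate 2 h RT; then CellTiter-Glo, 30 min RT, luminescence.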

[11] = molecular target: 5-hydroxytryptamine receptor 2A (Homo sapiens) (UniProt P28223); assay: 5-hydroxytryptamine receptor 2A (HTR2A) small molecule antagonists, cell-based qHTS assay (AID 1963586); also: nearly all actives have a fitted effect of over 45% in size; also: potency is read from the fitted curve at half-maximal effect
Outline: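 Antagonist-mode intracellular calcium assay: DOI (4 nM) added after 5 min compound pre-incubation at room temperature to dye-loaded HTR2A-CHO cells. Fluorescence followed for 3 min, sampled every second.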

[12] = molecular target: Muscarinic acetylcholine receptor M1 (Homo sapiens) (UniProt P11229); assay: Cholinergic receptor muscarinic 1 (CHRM1) small molecule antagonists, cell-based qHTS assay (AID 1963588); also: nearly all actives have a fitted effect of over 40% in size
Outline: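 CHRM1-CHO calcium-flux assay, antagonist mode. Cells were seeded 18 h, dye-loaded 1 h at 37 C and given compound for 5 min at RT, then acetylcholine was added at 50nM. FDSS fluorescence was read 3 min; 15 concentrations, three runs.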

[13] = molecular target: Muscarinic acetylcholine receptor M1 (Homo sapiens) (UniProt P11229); assay: Cholinergic receptor muscarinic 1 (CHRM1) small molecule agonists, cell-based qHTS assay (AID 1963589); also: nearly all actives have a fitted effect of over 35% in size
Outline: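 Human M1 in stable CHO line; 18 h plating, 1 h dye load 37 C; cpd added (agonist mode); Ca2+ fluorescence kinetic read, 1 s intervals; 15 conc, 3 runs.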

[14] = cAMP Responsive Elements (CRE) small molecule agonists, cell-based qHTS assay (AID 1963590)
Outline: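 HEK 293T CRE-bla, 2,000 cells/well, 18 h preincubation 37 C/5% CO2; cpds (DMSO) pinned, 3 h; LiveBLAzer B/G FRET substrate, 2 h RT.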

[15] = cAMP Responsive Elements (CRE) small molecule antagonists, cell-based qHTS assay (AID 1963591; active = well fitted inhibition curve with a large enough effect in the signal ratio in the repeat runs, not every such curve was filed as active; the % refers to the signal ratio)
Outline: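 Beta-lactamase reporter read by FRET substrate (LiveBLAzer B/G) after 2 h at room temperature. CRE-bla HEK293T cells had received compound plus 0.25 uM (final) NKH477 for 3 h at 37 °C.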

[16] = molecular target: Beta-2 adrenergic receptor (Homo sapiens) (UniProt P07550); assay: Adrenergic beta2 receptor (ADRB2) small molecule agonists, cell-based qHTS assay (AID 1963593);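 also: CHO cells stably overexpressing human ADRB2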
Outline: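 CHO cells stably over-expressing ADRB2 were plated overnight at 37C, then dosed with compounds plus a stimulation mix containing 100uM IBMX and 25uM Ro-20-1724 for 0.5hr at room temperature. cAMP was measured by HTRF competition, 1hr.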

[17] = molecular target: D(2) dopamine receptor (Homo sapiens) (UniProt P14416); assay: Dopamine D2 receptor (DRD2) small molecule agonists, cell-based qHTS assay (AID 1963594); also: nearly all actives have a fitted effect of over 35% in size
Outline: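 cAMP accumulation in DRD2-HEK293 cells measured by HTRF after 1 h detection; compounds added 10 min before NKH477 (200nM […]) forskolin-analogue stimulation, 30 min at room temperature, with Ro20-1724 present at 0.1 mM final.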

[18] = molecular target: D(2) dopamine receptor (Homo sapiens) (UniProt P14416); assay: Dopamine D2 receptor (DRD2) small molecule antagonists, cell-based qHTS assay (AID 1963595; active = well fitted inhibition curve with a large enough effect in the signal ratio in the repeat runs, with a control signal flat; the % refers to the signal ratio)
Outline: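 HTRF cAMP read-out at 665 and 620 nm emission (340 nm excitation). Antagonist mode: compounds were tested against 12 nM quinpirole in DRD2-HEK293 cells, with 200 nM NKH477 raising cAMP and 0.1 mM Ro20-1724 blocking its breakdown.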

[19] = molecular target: 5-hydroxytryptamine receptor 2A (Homo sapiens) (UniProt P28223); assay: 5-hydroxytryptamine receptor 2A (HTR2A) small molecule agonists, cell-based qHTS assay (AID 1963587); also: nearly all actives have a fitted effect of over 30% in size
Outline: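 Kinetic calcium-flux fluorescence (2 min, 1 sec intervals) after compound addition in agonist mode. HTR2A-CHO cells were cultured 18 h, then dye-loaded 1 h at 37 C.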

[20] = molecular target: Beta-2 adrenergic receptor (Homo sapiens) (UniProt P07550); assay: Adrenergic beta2 receptor (ADRB2) small molecule antagonists, cell-based qHTS assay (AID 1963592); also: series mostly up to about 92 µM; nearly all actives have a fitted effect of over 50% in size
Outline: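 Cells (CHO, stable ADRB2 overexpression) incubated 18-20hr at 37C; compounds added from DMSO; agonist mix (1nM isoproterenol, 100uM IBMX, 25uM Ro-20-1724) added; 0.5hr RT; d2-cAMP and anti-cAMP-cryptate added; 1hr RT; 665/615 nm read.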

D(2) dopamine receptor (Homo sapiens), sequence (P14416 whole entry, looked up): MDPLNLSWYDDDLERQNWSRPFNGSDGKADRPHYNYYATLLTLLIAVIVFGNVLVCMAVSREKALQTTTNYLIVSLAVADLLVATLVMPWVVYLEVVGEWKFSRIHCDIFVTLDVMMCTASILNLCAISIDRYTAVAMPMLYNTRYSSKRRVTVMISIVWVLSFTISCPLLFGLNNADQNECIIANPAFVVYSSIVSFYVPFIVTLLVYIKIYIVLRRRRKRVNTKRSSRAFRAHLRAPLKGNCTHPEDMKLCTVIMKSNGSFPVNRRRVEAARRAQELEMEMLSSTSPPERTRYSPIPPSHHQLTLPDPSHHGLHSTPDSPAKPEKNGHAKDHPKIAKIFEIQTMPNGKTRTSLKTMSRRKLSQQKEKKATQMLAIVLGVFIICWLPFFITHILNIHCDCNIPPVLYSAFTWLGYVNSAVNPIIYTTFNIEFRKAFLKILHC
Beta-2 adrenergic receptor (Homo sapiens), sequence (P07550 whole entry, looked up): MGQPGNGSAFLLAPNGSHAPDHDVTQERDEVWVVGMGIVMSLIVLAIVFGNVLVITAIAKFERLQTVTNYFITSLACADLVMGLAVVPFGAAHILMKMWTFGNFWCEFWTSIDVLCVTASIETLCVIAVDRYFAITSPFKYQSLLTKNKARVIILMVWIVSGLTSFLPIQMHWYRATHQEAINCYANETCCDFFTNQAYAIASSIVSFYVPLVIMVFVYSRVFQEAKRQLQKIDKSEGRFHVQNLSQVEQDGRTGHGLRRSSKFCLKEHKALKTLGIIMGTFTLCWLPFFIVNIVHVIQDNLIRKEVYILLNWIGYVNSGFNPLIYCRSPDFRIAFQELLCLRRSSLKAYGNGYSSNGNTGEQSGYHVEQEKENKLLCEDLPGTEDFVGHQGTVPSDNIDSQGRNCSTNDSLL
KiSS-1 receptor (Homo sapiens), sequence (Q969F8 whole entry, looked up): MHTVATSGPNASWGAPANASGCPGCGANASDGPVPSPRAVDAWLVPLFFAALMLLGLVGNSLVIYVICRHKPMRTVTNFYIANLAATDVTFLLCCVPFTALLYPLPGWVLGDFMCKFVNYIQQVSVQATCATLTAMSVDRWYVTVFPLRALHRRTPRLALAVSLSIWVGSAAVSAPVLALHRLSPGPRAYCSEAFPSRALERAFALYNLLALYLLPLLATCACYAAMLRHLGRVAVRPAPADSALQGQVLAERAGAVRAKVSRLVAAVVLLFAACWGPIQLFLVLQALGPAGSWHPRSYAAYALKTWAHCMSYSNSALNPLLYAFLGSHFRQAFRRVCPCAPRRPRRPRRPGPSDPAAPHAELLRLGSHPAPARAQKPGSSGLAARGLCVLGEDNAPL
Gonadotropin-releasing hormone receptor (Homo sapiens), sequence (P30968 whole entry, looked up): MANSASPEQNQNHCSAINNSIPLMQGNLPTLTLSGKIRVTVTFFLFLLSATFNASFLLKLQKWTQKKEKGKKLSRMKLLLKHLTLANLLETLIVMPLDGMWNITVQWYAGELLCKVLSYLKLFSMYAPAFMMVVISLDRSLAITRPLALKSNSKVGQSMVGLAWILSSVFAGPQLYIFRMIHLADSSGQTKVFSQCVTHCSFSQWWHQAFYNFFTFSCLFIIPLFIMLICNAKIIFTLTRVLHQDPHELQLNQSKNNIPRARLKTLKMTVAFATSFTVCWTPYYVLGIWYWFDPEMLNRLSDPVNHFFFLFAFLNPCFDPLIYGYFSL
5-hydroxytryptamine receptor 2A (Homo sapiens), sequence (P28223 whole entry, looked up): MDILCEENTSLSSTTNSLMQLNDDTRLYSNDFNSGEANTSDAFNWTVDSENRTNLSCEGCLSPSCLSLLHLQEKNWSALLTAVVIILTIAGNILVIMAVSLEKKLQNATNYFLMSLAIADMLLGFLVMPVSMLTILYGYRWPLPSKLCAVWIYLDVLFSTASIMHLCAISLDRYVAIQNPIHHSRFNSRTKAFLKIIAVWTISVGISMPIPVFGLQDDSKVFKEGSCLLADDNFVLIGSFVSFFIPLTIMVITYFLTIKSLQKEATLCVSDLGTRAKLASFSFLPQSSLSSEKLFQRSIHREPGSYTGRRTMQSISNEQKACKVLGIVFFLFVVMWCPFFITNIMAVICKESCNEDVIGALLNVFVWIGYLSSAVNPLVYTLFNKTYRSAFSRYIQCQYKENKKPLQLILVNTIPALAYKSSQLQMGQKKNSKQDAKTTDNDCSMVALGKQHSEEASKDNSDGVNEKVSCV
Muscarinic acetylcholine receptor M1 (Homo sapiens), sequence (P11229 whole entry, looked up): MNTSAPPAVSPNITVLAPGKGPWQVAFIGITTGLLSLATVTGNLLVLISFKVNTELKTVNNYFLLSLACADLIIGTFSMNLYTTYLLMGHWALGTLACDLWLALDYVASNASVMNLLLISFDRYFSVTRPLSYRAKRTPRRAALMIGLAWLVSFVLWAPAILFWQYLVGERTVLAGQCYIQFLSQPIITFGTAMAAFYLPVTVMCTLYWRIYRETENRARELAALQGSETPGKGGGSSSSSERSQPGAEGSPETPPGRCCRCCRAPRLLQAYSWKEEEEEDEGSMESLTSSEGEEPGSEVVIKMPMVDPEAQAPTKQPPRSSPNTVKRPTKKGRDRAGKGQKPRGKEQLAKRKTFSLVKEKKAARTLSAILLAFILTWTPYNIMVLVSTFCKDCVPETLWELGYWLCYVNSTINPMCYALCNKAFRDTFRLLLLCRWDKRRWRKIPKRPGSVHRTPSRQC

N=C(N)c1ccc(OCCCOc2ccc(C(=N)N)cc2)cc1
Potency [1]: inactive | Potency [2]: inactive | Potency [3]: inactive | outcome [4]: inactive | outcome [5]: inactive | Potency [6]: inactive | Potency [7]: inactive | Potency [8]: inactive | Potency [9]: inactive | Potency [10]: inactive | Potency [11]: inactive | Potency [12]: inactive | Potency [13]: inactive | Potency [14]: inactive | Potency [15]: inactive | Potency [16]: inactive | Potency [17]: inactive | Potency [18]: inactive

CCCCCCCCCOC(=O)c1ccccc1C(=O)OCCCCCCCCC
Potency [1]: inactive | Potency [2]: inactive | Potency [3]: inactive | outcome [4]: inactive | outcome [5]: inactive | Potency [6]: inactive | Potency [7]: inactive | Potency [8]: inactive | Potency [9]: inactive | Potency [10]: inactive | Potency [11]: inactive | Potency [19]: inactive | Potency [12]: inactive | Potency [14]: inactive | Potency [15]: inactive | Potency [20]: inactive | Potency [17]: inactive | Potency [18]: inactive

Cc1oc(-c2ccccc2)nc1CCOc1ccc(C[C@H](Nc2ccccc2C(=O)c2ccccc2)C(=O)O)cc1
Potency [1]: 30.6 µM (active) | Potency [2]: inactive | Potency [3]: inactive | outcome [4]: inactive | outcome [5]: inactive | Potency [6]: inactive | Potency [7]: inactive | Potency [8]: 28.9 µM (active) | Potency [9]: 45.8 µM (active) | Potency [10]: 20.4 µM (active) | Potency [11]: inactive | Potency [19]: inactive | Potency [12]: inactive | Potency [20]: inactive | Potency [16]: inactive | Potency [17]: inactive | Potency [18]: inactive

O=C1c2ccccc2C(=O)N1CCl
Potency [1]: inactive | Potency [2]: inactive | Potency [3]: inactive | outcome [4]: inactive | outcome [5]: inactive | Potency [6]: inactive | Potency [7]: inactive | Potency [8]: inactive | Potency [9]: inactive | Potency [10]: inactive | Potency [11]: inactive | Potency [12]: inactive | Potency [13]: inactive | Potency [14]: inactive | Potency [20]: inactive | Potency [16]: inactive | Potency [17]: inactive | Potency [18]: inactive

O=C(O)CCCCCCC(=O)O
Potency [1]: inactive | Potency [2]: inactive | Potency [3]: inactive | outcome [4]: inactive | outcome [5]: inactive | Potency [6]: inactive | Potency [7]: inactive | Potency [8]: inactive | Potency [9]: inactive | Potency [10]: inactive | Potency [11]: inactive | Potency [12]: inactive | Potency [13]: inactive | Potency [14]: inactive | Potency [15]: inactive | Potency [20]: inactive | Potency [16]: inactive | Potency [18]: inactive

CCN(CC)CCOC(=O)C(Cc1cccc2ccccc12)CC1CCCO1 (stereo not drawn)
Potency [1]: inactive | Potency [2]: inactive | Potency [3]: inactive | outcome [4]: inactive | outcome [5]: inactive | Potency [6]: inactive | Potency [7]: inactive | Potency [8]: inactive | Potency [9]: inactive | Potency [10]: inactive | Potency [19]: inactive | Potency [12]: inactive | Potency [13]: inactive | Potency [14]: inactive | Potency [20]: inactive | Potency [16]: inactive | Potency [17]: inactive | Potency [18]: inactive

Nc1ccc(Oc2cccc(Oc3ccc(N)cc3)c2)cc1
Potency [1]: inactive | Potency [2]: inactive | Potency [3]: inactive | outcome [4]: inactive | outcome [5]: inactive | Potency [6]: inactive | Potency [7]: inactive | Potency [8]: inactive | Potency [9]: inactive | Potency [10]: inactive | Potency [11]: 0.84 µM (active) | Potency [12]: inactive | Potency [15]: inactive | Potency [20]: inactive | Potency [17]: inactive | Potency [18]: inactive
